Paper PMC13494018

B1: design_488_244881a1-ba0c-4c08-ad9c-1f64cf93580a_578_dldesign_0_cycle1_af2pred (protein)
chain: GAAAAARRAAAFTLLEIARSLVAAGPQYAGSAIRTAAQALALVAPEYEEEVRAVGREEGAAAAVEYARELLA
B2: design_488_244881a1-ba0c-4c08-ad9c-1f64cf93580a_2145_dldesign_0_cycle1_af2pred (protein)
chain: MKEEEVEKKIEEAAKIAGITMRVLKKLLPDDPFLATQLAMKVAVELGKKVGELAGSEEVEKRAYEAAIEAMMKAAV
B3: design_610_f34cc193-997c-4684-af32-2a8002718429_112_dldesign_0_cycle1_af2pred (protein)
chain: MEEVKEEVIKVIEEAAAKAKKAIEADPSTAWAHASAAYATASKAIIANAPKLSPEEMTEVGEVFLKNMKELTEHAKAVAAA
B4: design_610_f34cc193-997c-4684-af32-2a8002718429_113_dldesign_0_cycle1_af2pred (protein)
chain: AAAAAAAAEKAAAVAAIKEIAEAAKAHAATVGFRALAASAATVVRLAEQGLWTPEGVKKALEVLKAIYEAELAALKAAAA
B5: design_488_244881a1-ba0c-4c08-ad9c-1f64cf93580a_1178_dldesign_0_cycle1_af2pred (protein)
chain: SDAEKAESALKFLNTLEEIGIIAKKEYGPEFAQNMINSIENSSKIFAAAVSPEYAKKILEKAKEAIEKIKAA
B6: design_488_244881a1-ba0c-4c08-ad9c-1f64cf93580a_2479_dldesign_0_cycle1_af2pred (protein)
chain: SEEYIKEAEKLLKEAKEVAAVAKASGDPVALRGAAAFADAVKQVALAKAKKASEEVAKKLEEIAKEAEKLAKELRAAAAA
B7: design_488_244881a1-ba0c-4c08-ad9c-1f64cf93580a_1386_dldesign_0_cycle1_af2pred (protein)
chain: DQARKATEAAAKALLAQVERLSEEAVKAAKEDPAEAKRYLEAAEALRDVIAGLADEEIAKEYAAKAKEIIEKARKEVEAYLAAK
B8: design_488_244881a1-ba0c-4c08-ad9c-1f64cf93580a_1644_dldesign_0_cycle1_af2pred (protein)
chain: KEAVVREAGEALEELLRYASRIDPAEGARLVAEASRILRQAVLGDEEEAEEARERVERLREEARERAEAA
B9: design_488_244881a1-ba0c-4c08-ad9c-1f64cf93580a_478_dldesign_0_cycle1_af2pred (protein)
chain: ITEAEAKELAEMVRTPETAPEAAARLEALGAASTPGQAAFFRAAAALARLAAEAPEEERPRYAEGVLKILQAAI
B10: design_488_244881a1-ba0c-4c08-ad9c-1f64cf93580a_688_dldesign_0_cycle1_af2pred (protein)
chain: DTARQALIASAQQARKQLEAAKALTPEEQARAAQAVLELARQLAESAEAAGDEEALALAREVAEAAEAAIKEAKAA
B11: design_488_244881a1-ba0c-4c08-ad9c-1f64cf93580a_1373_dldesign_0_cycle1_af2pred (protein)
chain: MTAAQAAAAVASLAQSAVLAAKQDPALAKQAVEAAQSFAIWATTKLGDAALAEAAAKALKDAGKAAPAVAKQAEAAAKAVLDTAKKL
B12: design_488_244881a1-ba0c-4c08-ad9c-1f64cf93580a_858_dldesign_0_cycle1_af2pred (protein)
chain: DEEREKLLAEAEKYLAAAVAAAKAAGVQGGQVRAIANSLAIALRTGNTAGAATLLTSLVATAAKVGPEVLTHANKAKEKATQWIALA
B13: design_488_244881a1-ba0c-4c08-ad9c-1f64cf93580a_1252_dldesign_0_cycle1_af2pred (protein)
chain: DAARRQGAVAFMQQVLESAKNYPEAAPIAQAGLDRVAAAVAAGAPADEVVALARREAAAANKAMIAAAKA
B14: design_488_244881a1-ba0c-4c08-ad9c-1f64cf93580a_1684_dldesign_0_cycle1_af2pred (protein)
chain: AAATAQAKADAAKAKAAVESGQDTSALATGHLLRAYSLDPAVADATLAELKALAAGRGTAVATQAIANFAAGVA
B15: design_488_244881a1-ba0c-4c08-ad9c-1f64cf93580a_492_dldesign_0_cycle1_af2pred (protein)
chain: ATALLRSALAQAKSAIIAMKQDPEQGAQLAEGAALTAKAAGDEETAKKLEEAAKLAKEGKAEEAIKLLEEAAKELAKAI
B16: design_488_244881a1-ba0c-4c08-ad9c-1f64cf93580a_1058_dldesign_0_cycle1_af2pred (protein)
chain: MAEAQALLLETAKEAYEYAKEDPENAEYYLAAATHVLRALSALTTDPAKAIELLEKAIEEAKKTDPEKGEELIKKIEEAKKLVEAAA
B17: design_488_244881a1-ba0c-4c08-ad9c-1f64cf93580a_1769_dldesign_0_cycle1_af2pred (protein)
chain: GEEAKKLKEKADELFAKAKAVLEDPTATKEELTEAAIYASEAAVLYLKAAGLASPEEREEYLKKAVEASKIAIELAAKA
B18: design_488_244881a1-ba0c-4c08-ad9c-1f64cf93580a_2417_dldesign_0_cycle1_af2pred (protein)
chain: SAALEAAKQAYDDAAKAAEEAAKDPAVAETAAAAKKSLKAFADEMTAFIKASTDEADKQAAADTLKLYAKNITNQLKAAAAAA
B19: design_488_244881a1-ba0c-4c08-ad9c-1f64cf93580a_1220_dldesign_0_cycle1_af2pred (protein)
chain: DETEKKREEAKKEAEKLIEELEKAGKEVAAVPAASNMALATAKQGKKQLKEAEKLSPEEALKVYEAVKKSAEVALEIARATKAALAA
B20: design_488_244881a1-ba0c-4c08-ad9c-1f64cf93580a_931_dldesign_0_cycle1_af2pred (protein)
chain: MKELEEAAKRALELAPPEHRPLMERLVAIARELAKIIGDEEAAAILGEGVLEGARDPERAVDITMAAQGAAIRLAHARQSA
B21: design_488_244881a1-ba0c-4c08-ad9c-1f64cf93580a_631_dldesign_0_cycle1_af2pred (protein)
chain: GLRESTEKVLEVAGQLAAQTAATSPELGPQAAAVAEAGRARAEALIAAGDYEGAFAAANEAAAQLSRLAVQAAQAAAAA
B22: design_488_244881a1-ba0c-4c08-ad9c-1f64cf93580a_1486_dldesign_0_cycle1_af2pred (protein)
chain: SAAGQLALDTAKTFMQQAKELAKQDPQLALAALQSAKLAADGAIADPATAAQGKALKAEVKAQEAAVKAAAAAAA
B23: design_488_244881a1-ba0c-4c08-ad9c-1f64cf93580a_765_dldesign_0_cycle1_af2pred (protein)
chain: AADVAQAKEYAKQAKEFAEQADPELAKEVGKEAEALVKEAEADPSKAAEYLNKVGQLYVQAAAAAMKKLA
B24: design_488_244881a1-ba0c-4c08-ad9c-1f64cf93580a_1793_dldesign_0_cycle1_af2pred (protein)
chain: EAEELLARARAVEERGAELAAAAEALASVPGAASLKAHVAQALRAAQQAREAVADPEEATRLLRAAEASLRNAELVLEGMKIQAA
B25: design_488_244881a1-ba0c-4c08-ad9c-1f64cf93580a_1393_dldesign_0_cycle1_af2pred (protein)
chain: SPADEVAARLNALLGAAIKALAADPAAGLALAEEARRLAEELAKKYPTPEVKRVAEAAKKMADAIGAAAQAQLAAAQA
B26: design_488_244881a1-ba0c-4c08-ad9c-1f64cf93580a_362_dldesign_0_cycle1_af2pred (protein)
chain: AEEERRRAALAERARAVLQQAAAVGSQAAIADPSVSGTILDGLKEAYELLARGEVERALEVAEALLASAQATLAAL
B27: design_488_244881a1-ba0c-4c08-ad9c-1f64cf93580a_1807_dldesign_0_cycle1_af2pred (protein)
chain: AEEEESRRRAEGAKAFLDQILAAAQASASNPAALAALAASAEANAKSVAAAASPEYAKEVRDYAAKVVAQINALAA
B28: design_488_244881a1-ba0c-4c08-ad9c-1f64cf93580a_1954_dldesign_0_cycle1_af2pred (protein)
chain: AAAQEVAQTAAIMDAALIAAKQSPELLKEMMDVAVAHTKASADPAATLAVLKEKAAKIAEEGTPEAAKIAKAAVAEAA
B29: design_488_244881a1-ba0c-4c08-ad9c-1f64cf93580a_2450_dldesign_0_cycle1_af2pred (protein)
chain: AEERERLTEKARLALEAAESLVAEAERTSPERAAALARSALRFAAEAERYAKEAGDEEIAARAREVRARAEAIL
B30: design_488_244881a1-ba0c-4c08-ad9c-1f64cf93580a_782_dldesign_0_cycle1_af2pred (protein)
chain: AAAQAARAYAVLKAHADAAAKRAAELAAEGAEGARAGAQLLAVVSDAAAGAAKAFPEYAAELNALAAAAAAAAAAAAAAAAAAEAAA
B31: design_488_244881a1-ba0c-4c08-ad9c-1f64cf93580a_1131_dldesign_0_cycle1_af2pred (protein)
chain: DEASEKAEAAYNKAKALEAAGADPNDILAAYVDAMGYLSEAARAAREAGREEEAEKWQAKLKEAQKNATKAAKAAVAAARA
B32: design_488_244881a1-ba0c-4c08-ad9c-1f64cf93580a_1921_dldesign_0_cycle1_af2pred (protein)
chain: DKATLAAQAQAVVNATKIAVEAAEKAIKEGDKEAAKKAAEGLKQMVEVAEAMAKQLEAAGADQAVIDAVKEAAEAAKKAAEKAEKFA
B33: design_488_244881a1-ba0c-4c08-ad9c-1f64cf93580a_2117_dldesign_0_cycle1_af2pred (protein)
chain: AAEEFAKKEAEKAAEVAKTGTPEEAKKAATKLAKKVADAFGVGEALRMLAIAMKMVADDPAKVAAMRAAAAEVQRAAL
B34: design_488_244881a1-ba0c-4c08-ad9c-1f64cf93580a_2397_dldesign_0_cycle1_af2pred (protein)
chain: AVAAAEQRVKEAAAKVAKALADEPFDVIYAAIMKEGEKIGKETGLEKQIKAEAVKEAQAAFVARAKAQIAAA
B35: design_488_244881a1-ba0c-4c08-ad9c-1f64cf93580a_642_dldesign_0_cycle1_af2pred (protein)
chain: AEAARKAALAVRTAAASFKAAADAGASAEAVKKLGEVMAQSVEAYDPEVGKEVKAKVEELAKLPDAKKAAAELAKFMEAKAKEVAAK
B36: design_488_244881a1-ba0c-4c08-ad9c-1f64cf93580a_2213_dldesign_0_cycle1_af2pred (protein)
chain: AEAQAALIAAKGYYYLAQSYYTHVANNPSLPAEEKKQAAKNAKEAAEKAEEYAKKAGPEAQPYAEKAKKYAEETKKLAEEYA
B37: design_488_244881a1-ba0c-4c08-ad9c-1f64cf93580a_2241_dldesign_0_cycle1_af2pred (protein)
chain: GAALLAQAQALMKAANATAAAGDTATAAAAWADAAKKLAELAKEAAKEDPAYAATIQAMADMSKYIAEQAKA
B38: design_488_244881a1-ba0c-4c08-ad9c-1f64cf93580a_2073_dldesign_0_cycle1_af2pred (protein)
chain: GSMEELKERAKRIFEEANRVLARASRVATANPAALPLASRAIAEAVRAQELANEALKTDPETGKELLERAEEELREARRYLEEAEAA

target: CD276, Q5ZPR3
Sequence (Q5ZPR3 whole entry): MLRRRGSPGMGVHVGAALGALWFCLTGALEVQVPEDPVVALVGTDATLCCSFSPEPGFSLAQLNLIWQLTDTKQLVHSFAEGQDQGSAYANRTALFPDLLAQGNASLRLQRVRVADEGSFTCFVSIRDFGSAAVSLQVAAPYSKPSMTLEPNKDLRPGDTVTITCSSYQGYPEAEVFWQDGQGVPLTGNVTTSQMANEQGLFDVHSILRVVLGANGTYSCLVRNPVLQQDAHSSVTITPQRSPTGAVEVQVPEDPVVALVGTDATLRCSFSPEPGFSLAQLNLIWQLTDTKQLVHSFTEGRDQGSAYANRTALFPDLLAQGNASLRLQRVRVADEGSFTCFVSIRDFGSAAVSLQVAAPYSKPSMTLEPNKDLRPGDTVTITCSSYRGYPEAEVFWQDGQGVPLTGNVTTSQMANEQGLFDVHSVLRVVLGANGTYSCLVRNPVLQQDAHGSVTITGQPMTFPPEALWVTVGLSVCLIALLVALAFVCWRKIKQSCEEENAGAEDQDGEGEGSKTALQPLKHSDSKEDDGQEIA

| Binder | binding in a display sort |
| --- | --- |
| B1 | not found (inactive) |
| B2 | not found (inactive) |
| B3 | not found (inactive) |
| B4 | not found (inactive) |
| B5 | not found (inactive) |
| B6 | not found (inactive) |
| B7 | not found (inactive) |
| B8 | not found (inactive) |
| B9 | not found (inactive) |
| B10 | not found (inactive) |
| B11 | not found (inactive) |
| B12 | not found (inactive) |
| B13 | not found (inactive) |
| B14 | not found (inactive) |
| B15 | not found (inactive) |
| B16 | not found (inactive) |
| B17 | not found (inactive) |
| B18 | not found (inactive) |
| B19 | not found (inactive) |

| Binder | binding in a display sort |
| --- | --- |
| B20 | not found (inactive) |
| B21 | not found (inactive) |
| B22 | not found (inactive) |
| B23 | not found (inactive) |
| B24 | not found (inactive) |
| B25 | not found (inactive) |
| B26 | not found (inactive) |
| B27 | not found (inactive) |
| B28 | not found (inactive) |
| B29 | binds (active) |
| B30 | not found (inactive) |
| B31 | not found (inactive) |
| B32 | not found (inactive) |
| B33 | not found (inactive) |
| B34 | not found (inactive) |
| B35 | not found (inactive) |
| B36 | not found (inactive) |
| B37 | not found (inactive) |
| B38 | not found (inactive) |
